The AC50 is the midpoint of the concentration-response curve, whichever way the signal moves.

Several values for one entry are separate records, joined by “and”; a condition that tells them apart may be missing. Equal values may be shown once. Inconclusive results are not listed. Some compounds were tested as several samples or in several runs, with calls that do not always agree. Activity calls are given as the source filed them. Rule for the calls, unless noted: active = hit-call score of the fitted dose curve at least 0.9, where 1 is the maximum; inactive = score below 0.9.

For test [1], the target named is Oxysterols receptor LXR-alpha (Homo sapiens) (UniProt Q13133). Nature of the test: ATG_LXRa_TRANS: Attagene TRANS-FACTORIAL HepG2 Assay for human Liver X Receptor alpha (LXRa) (AID 2282980; active = hit-call score of the fitted dose curve at least 0.9, where 1 is the maximum). The conditions noted are these: HepG2 Attagene TRANS reporter, LXRa transactivation. The essentials:
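HepG2 cells transiently transfected with GAL4-UAS reporter units for chimeric NR-Gal4 proteins, exposed to chemicals for 24 h. Reporter mRNA quantified by RT-PCR and capillary electrophoresis; gain of signal fitted relative to DMSO.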

The target of test [2] is Hepatocyte nuclear factor 4-alpha (Homo sapiens) (UniProt P41235). Put plainly: ATG_HNF4a_TRANS: Attagene TRANS-FACTORIAL HepG2 Assay for human Hepatocyte Nuclear Factor 4 alpha (HNF4a) (AID 2282982; active = hit-call score of the fitted dose curve at least 0.9, where 1 is the maximum). Particulars: HepG2 HNF4a transactivation reporter, mRNA readout. The essentials: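 Transient MRTU transfection of HepG2, 24 h dosing. Readout: reporter mRNA via RT-PCR + capillary electrophoresis, fluorescence; activity fit upward relative to DMSO control.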
Sequence of Hepatocyte nuclear factor 4-alpha (Homo sapiens) (P41235 whole entry, looked up): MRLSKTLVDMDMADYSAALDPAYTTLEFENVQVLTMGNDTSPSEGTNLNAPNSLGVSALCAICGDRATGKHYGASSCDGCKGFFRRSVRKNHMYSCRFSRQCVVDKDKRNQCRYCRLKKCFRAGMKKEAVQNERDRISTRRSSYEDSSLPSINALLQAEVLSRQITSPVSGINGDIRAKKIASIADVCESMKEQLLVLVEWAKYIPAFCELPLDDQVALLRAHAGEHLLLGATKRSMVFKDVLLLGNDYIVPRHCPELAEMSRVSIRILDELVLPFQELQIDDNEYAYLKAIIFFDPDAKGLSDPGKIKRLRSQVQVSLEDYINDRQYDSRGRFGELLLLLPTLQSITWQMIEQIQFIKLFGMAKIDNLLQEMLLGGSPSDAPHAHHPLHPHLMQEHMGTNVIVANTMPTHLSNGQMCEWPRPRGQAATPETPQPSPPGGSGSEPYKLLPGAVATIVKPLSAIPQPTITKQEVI

Test [3] in a line: ATG_M_06_TRANS: Attagene TRANS-FACTORIAL HepG2 Assay for M06 Transcription Factor (Internal Marker) (AID 2282983; active = hit-call score of the fitted dose curve at least 0.9, where 1 is the maximum;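 note: reporter transcript level by RT-PCR then capillary electrophoresis fluorescence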). Particulars: HepG2 Attagene TRANS M06 internal marker reporter. The procedure, abridged: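 mRNA levels of a reporter transcript, quantified as FAM fluorescence on capillary electrophoresis, served as readout. HepG2 cells expressing exogenous GAL4-chimera reporter constructs were exposed for 24 h. Gain of signal over DMSO was evaluated.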

Test [4] can be described thus: ATG_M_32_TRANS: Attagene TRANS-FACTORIAL HepG2 Assay for M32 Transcription Factor (Internal Marker) (AID 2282984; active = hit-call score of the fitted dose curve at least 0.9, where 1 is the maximum;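 for outcome: transcript level of a background control reporter unit measured by RT-PCR and capillary electrophoresis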). Particulars: HepG2 Attagene TRANS M32 internal marker reporter. The essentials: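 Read-out: fluorescent reporter cDNA fragments resolved by capillary electrophoresis after RT-PCR of total RNA. Transfected HepG2 cells were exposed to chemical for 24 h. Activity scored in the positive direction relative to DMSO.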

Test [5] concerns the target Nuclear receptor subfamily 4 group A member 2 (Homo sapiens) (UniProt P43354). Nature of the test: ATG_NURR1_TRANS: Attagene TRANS-FACTORIAL HepG2 Assay for human Nuclear Receptor Related Protein 1 (NURR1) (AID 2282985; active = hit-call score of the fitted dose curve at least 0.9, where 1 is the maximum). The conditions noted are these: HepG2 Attagene TRANS reporter, mRNA readout. The essentials: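 Read-out: reporter mRNA induction by RT-PCR plus capillary electrophoresis with fluorescence detection, after 24 h dosing of transfected HepG2 cells. Exogenous NR-Gal4 chimera activity drives GAL4-UAS reporter; activity fitted upward versus DMSO.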

The target in test [6] is Transcriptional activator Myb (Homo sapiens) (UniProt P10242). Put plainly: ATG_Myb_CIS: Attagene CIS-FACTORIAL HepG2 Assay for human Myeloblastosis (Myb) Proto-Oncogene Transcription Factor (AID 2282986). Particulars: HepG2 Attagene CIS-FACTORIAL Myb reporter transcription; actives raise or lower the signal. The procedure, abridged: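 Using HepG2 liver cells bearing transiently transfected cis-promoter reporter constructs, the assay measures induction or loss of reporter mRNA after 24 hours of dosing. Detection used fluorescently labeled RT-PCR products separated by capillary electrophoresis.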
Sequence of Transcriptional activator Myb (Homo sapiens) (P10242 whole entry, looked up): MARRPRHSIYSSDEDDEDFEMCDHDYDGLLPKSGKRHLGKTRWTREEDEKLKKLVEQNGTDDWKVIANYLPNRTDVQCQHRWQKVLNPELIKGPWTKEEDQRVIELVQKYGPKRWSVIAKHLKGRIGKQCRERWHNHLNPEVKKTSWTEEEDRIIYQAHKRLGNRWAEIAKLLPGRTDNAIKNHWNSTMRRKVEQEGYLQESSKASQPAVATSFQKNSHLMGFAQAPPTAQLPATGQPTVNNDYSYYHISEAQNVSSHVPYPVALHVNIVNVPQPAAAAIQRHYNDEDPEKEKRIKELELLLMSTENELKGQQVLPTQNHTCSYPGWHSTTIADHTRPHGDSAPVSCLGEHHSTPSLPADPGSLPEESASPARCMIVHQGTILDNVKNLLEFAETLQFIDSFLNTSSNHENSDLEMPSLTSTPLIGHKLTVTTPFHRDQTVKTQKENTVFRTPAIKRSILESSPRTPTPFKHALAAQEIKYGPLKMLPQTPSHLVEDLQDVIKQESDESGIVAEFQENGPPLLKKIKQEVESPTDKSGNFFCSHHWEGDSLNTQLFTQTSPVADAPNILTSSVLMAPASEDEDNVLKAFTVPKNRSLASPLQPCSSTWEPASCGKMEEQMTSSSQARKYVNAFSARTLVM

The target in test [7] is Nuclear respiratory factor 1 (Homo sapiens) (UniProt Q16656). Nature of the test: ATG_NRF1_CIS: Attagene CIS-FACTORIAL HepG2 Assay for human Nuclear Respiratory Factor 1 (NRF1) Orphan Gene (AID 2282987). Particulars: HepG2 NRF1 cis-element reporter, Attagene multiplex; actives raise or lower the signal. The essentials: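 Reporter mRNA induction or loss in HepG2 cells after 24 h dosing; cis-regulated reporter constructs report endogenous transcription-factor activity. Quantified by RT-PCR/capillary electrophoresis fluorescence, DMSO-referenced.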
Sequence of Nuclear respiratory factor 1 (Homo sapiens) (Q16656 whole entry, looked up): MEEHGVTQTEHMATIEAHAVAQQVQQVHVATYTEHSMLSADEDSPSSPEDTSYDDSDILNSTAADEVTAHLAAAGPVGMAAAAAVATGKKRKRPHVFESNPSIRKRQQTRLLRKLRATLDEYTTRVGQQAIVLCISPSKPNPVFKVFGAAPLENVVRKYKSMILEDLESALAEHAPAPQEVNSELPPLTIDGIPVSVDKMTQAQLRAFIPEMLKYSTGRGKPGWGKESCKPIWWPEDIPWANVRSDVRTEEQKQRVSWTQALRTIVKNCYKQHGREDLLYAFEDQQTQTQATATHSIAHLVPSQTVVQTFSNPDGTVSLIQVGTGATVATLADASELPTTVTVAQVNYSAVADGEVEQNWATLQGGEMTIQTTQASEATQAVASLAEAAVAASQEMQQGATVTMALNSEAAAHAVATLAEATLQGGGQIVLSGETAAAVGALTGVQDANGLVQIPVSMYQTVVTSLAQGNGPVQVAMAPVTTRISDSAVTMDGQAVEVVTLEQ

Test [8] is described as follows: ATG_NFI_CIS: Attagene CIS-FACTORIAL HepG2 Assay for human Nuclear Factor I (NFI) (AID 2282989). The conditions noted are these: HepG2 cis-regulatory reporter, NFI response element transcription; actives raise or lower the signal. The essentials:
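HepG2 cells transiently transfected with cis-element-driven multiplexed reporter transcription units, dosed for 24 h. Reporter mRNA quantified by RT-PCR, fluorescent labelling, HpaI digestion and capillary electrophoresis; bidirectional fit versus DMSO baseline.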

The target of test [9] is Myc proto-oncogene protein (Homo sapiens) (UniProt P01106). Nature of the test: ATG_Myc_CIS: Attagene CIS-FACTORIAL HepG2 Assay for human Myelocytomatosis (Myc) Proto-Oncogene Transcription Factor (AID 2282990). The conditions noted are these: HepG2, Attagene cis-reporter transcription factor activity; actives raise or lower the signal. The procedure, abridged: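 Transiently transfected HepG2 cells bearing cis-promoter reporter units for endogenous transcription factors; 24 h exposure. Reporter mRNA measured by RT-PCR, 6-FAM primer extension, HpaI cut and capillary electrophoresis; bidirectional fit relative to DMSO.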
Sequence of Myc proto-oncogene protein (Homo sapiens) (P01106 whole entry, looked up): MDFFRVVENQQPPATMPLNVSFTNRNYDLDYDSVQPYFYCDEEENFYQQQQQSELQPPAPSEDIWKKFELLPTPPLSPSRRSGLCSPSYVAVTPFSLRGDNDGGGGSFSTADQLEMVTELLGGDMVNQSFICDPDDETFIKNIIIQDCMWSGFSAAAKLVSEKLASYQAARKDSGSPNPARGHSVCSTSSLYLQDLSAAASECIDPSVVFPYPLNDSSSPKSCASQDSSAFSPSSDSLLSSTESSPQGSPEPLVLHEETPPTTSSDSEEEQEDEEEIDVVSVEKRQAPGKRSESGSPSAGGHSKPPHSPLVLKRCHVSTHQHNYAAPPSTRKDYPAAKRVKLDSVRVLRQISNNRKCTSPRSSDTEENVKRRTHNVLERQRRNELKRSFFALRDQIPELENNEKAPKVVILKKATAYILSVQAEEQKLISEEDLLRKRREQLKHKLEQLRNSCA

Test [10] in a line: ATG_NF_kB_CIS: Attagene CIS-FACTORIAL HepG2 Assay for human Nuclear Factor Kappa B (NF-kB) (AID 2282991). The conditions noted are these: HepG2 Attagene cis-factorial NF-kB reporter mRNA; actives raise or lower the signal. The procedure, abridged:
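DMSO served as negative control and baseline for bidirectional curve fitting. Transiently transfected HepG2 cells were dosed for 24 h, then reporter transcripts were measured by RT-PCR with capillary electrophoresis detection.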

Test [11] is described as follows: ATG_Oct_MLP_CIS: Attagene CIS-FACTORIAL HepG2 Assay for human Octamer-Binding Transcription Factor (Oct) (AID 2282993). The conditions noted are these: HepG2 Attagene cis-factorial Oct reporter, mRNA; actives raise or lower the signal. The essentials:
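HepG2 cells transiently transfected with cis-promoter-driven multiplexed reporter transcription units, dosed for 24 h. Reporter mRNA quantified by RT-PCR, fluorescent labelling, HpaI digestion and capillary electrophoresis; bidirectional fits versus DMSO baseline.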

Test [12] addresses Cellular tumor antigen p53 (Homo sapiens) (UniProt P04637). Nature of the test: ATG_p53_CIS: Attagene CIS-FACTORIAL HepG2 Assay for human p53 Transcription Factor (AID 2282994). Particulars: HepG2 p53 cis-element reporter, Attagene mRNA; actives raise or lower the signal. The essentials:
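Transiently transfected HepG2 (multiple cis reporter transcription units); exposure 24 h; reporter RNA via RT-PCR, 6-FAM extension, 2 h HpaI digest at 37 C, CE detection; DMSO baseline.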

Test [13] in a line: BSK_3C_TissueFactor: BioMAP Diversity Plus: 3C Assay for Tissue Factor Biomarker Activity (AID 2282997). Particulars: BioMAP 3C HUVEC, tissue factor biomarker readout; actives raise or lower the signal. The essentials: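 Tissue Factor measured by ELISA, 24 h after treatment of primary HUVEC in the BioMAP 3C setting.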
A short description of test [14]: BSK_3C_uPAR: BioMAP Diversity Plus: 3C Assay for Urokinase-type plasminogen activator receptor (uPAR) Biomarker Activity (AID 2282998). The conditions noted are these: BioMAP 3C HUVEC, uPAR biomarker ELISA; actives raise or lower the signal. The procedure, abridged:
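Human umbilical vein endothelial primary cells were exposed to test chemical for 24 h. Cell-surface uPAR was then quantified by ELISA, and responses were fitted bidirectionally against DMSO as negative control and baseline.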
Background: In an ELISA, binding on a coated surface is turned into a signal by an enzyme label.

Test [15] in a line: BSK_3C_VCAM1: BioMAP Diversity Plus: 3C Assay for Vascular cell adhesion molecule 1 (VCAM1) Biomarker Activity (AID 2282999). Particulars: BioMAP 3C HUVEC, VCAM1 ELISA, cytokine-stimulated; actives raise or lower the signal. The procedure, abridged:
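HUVEC primary cells, 24 h compound exposure; VCAM-1 by ELISA; gain/loss of signal fitted bidirectionally vs DMSO baseline.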

Test [16] in a line: BSK_4H_Eotaxin3: BioMAP Diversity Plus: 4H Assay for Eotaxin 3 Biomarker Activity (AID 2283000).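 For outcome: CCL26 protein level quantified by ELISA in parallel with SRB cytotoxicity check.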 Particulars: primary human endothelial cells (HUVEC); actives raise or lower the signal. The procedure, abridged: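 Eotaxin-3 (CCL26) levels were measured by ELISA in HUVEC primary cultures 24 h post-dosing. Gain or loss of signal was fitted in both directions, with DMSO serving as baseline and negative control.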

In test [17] the target is Bile acid receptor (Homo sapiens) (UniProt Q96RI1). Put plainly: ATG_FXR_TRANS: Attagene TRANS-FACTORIAL HepG2 Assay for Farnesoid X Receptor (FXR) (AID 2282979; active = hit-call score of the fitted dose curve at least 0.9, where 1 is the maximum;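 note: hits raise reporter mRNA above DMSO so AC50 marks FXR activation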). The conditions noted are these: HepG2 Attagene TRANS FXR-GAL4 reporter transcription. The essentials:
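HepG2 cells were transiently transfected with GAL4-UAS reporters driven by chimeric NR-Gal4 proteins and dosed for 24 h. Reporter mRNA was quantified by RT-PCR, fluorescent labelling, HpaI digestion and capillary electrophoresis, with gain of signal scored versus DMSO.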

A short description of test [18]: ATG_NRF2_ARE_CIS: Attagene CIS-FACTORIAL HepG2 Assay for human Nuclear Factor Erythroid 2 Related Factor 2 (NFR2) response to Antioxidant Response Elements (ARE) (AID 2282992).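 For AC50: reporter mRNA level measured by RT-PCR and capillary electrophoresis fluorescence.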 The conditions noted are these: HepG2 Attagene ARE/NRF2 reporter, transcription factor activity; actives raise or lower the signal. The essentials:
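Fluorescence intensity of reporter-specific cDNA fragments, separated by capillary electrophoresis, reflects mRNA induction in transfected HepG2 cells at 24 h. Activity is fitted bidirectionally, DMSO serving as baseline.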

Sequence of Bile acid receptor (Homo sapiens) (Q96RI1 whole entry, looked up, the tested form may be a part): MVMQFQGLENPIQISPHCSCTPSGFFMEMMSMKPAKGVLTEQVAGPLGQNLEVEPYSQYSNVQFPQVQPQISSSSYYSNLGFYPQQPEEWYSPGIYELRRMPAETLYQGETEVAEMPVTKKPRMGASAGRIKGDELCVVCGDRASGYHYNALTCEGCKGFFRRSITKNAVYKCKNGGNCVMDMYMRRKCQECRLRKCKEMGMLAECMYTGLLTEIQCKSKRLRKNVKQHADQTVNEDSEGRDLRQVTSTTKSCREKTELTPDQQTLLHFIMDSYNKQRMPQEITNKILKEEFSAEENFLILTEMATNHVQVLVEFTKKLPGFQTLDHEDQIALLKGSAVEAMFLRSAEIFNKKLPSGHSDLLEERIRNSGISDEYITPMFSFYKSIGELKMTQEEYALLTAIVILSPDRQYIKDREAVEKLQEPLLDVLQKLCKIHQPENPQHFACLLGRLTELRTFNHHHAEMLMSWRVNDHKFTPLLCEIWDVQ
Sequence of Nuclear receptor subfamily 4 group A member 2 (Homo sapiens) (P43354 whole entry, looked up, the tested form may be a part): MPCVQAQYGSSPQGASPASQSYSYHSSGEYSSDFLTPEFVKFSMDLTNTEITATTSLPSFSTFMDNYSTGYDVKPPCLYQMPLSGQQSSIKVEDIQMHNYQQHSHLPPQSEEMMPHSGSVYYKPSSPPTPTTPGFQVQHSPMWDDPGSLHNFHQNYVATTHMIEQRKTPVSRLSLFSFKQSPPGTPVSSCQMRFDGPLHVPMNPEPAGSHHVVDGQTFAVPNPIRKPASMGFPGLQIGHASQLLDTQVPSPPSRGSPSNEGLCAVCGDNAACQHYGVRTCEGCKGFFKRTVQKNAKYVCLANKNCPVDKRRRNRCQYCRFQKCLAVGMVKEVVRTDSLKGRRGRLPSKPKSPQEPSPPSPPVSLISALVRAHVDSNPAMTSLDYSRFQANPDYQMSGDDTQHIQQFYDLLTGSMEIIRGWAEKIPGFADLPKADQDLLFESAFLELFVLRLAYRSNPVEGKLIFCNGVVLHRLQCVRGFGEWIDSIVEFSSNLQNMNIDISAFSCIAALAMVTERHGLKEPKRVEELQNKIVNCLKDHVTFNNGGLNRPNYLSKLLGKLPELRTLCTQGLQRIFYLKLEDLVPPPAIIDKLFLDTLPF
Sequence of Cellular tumor antigen p53 (Homo sapiens) (P04637 whole entry, looked up): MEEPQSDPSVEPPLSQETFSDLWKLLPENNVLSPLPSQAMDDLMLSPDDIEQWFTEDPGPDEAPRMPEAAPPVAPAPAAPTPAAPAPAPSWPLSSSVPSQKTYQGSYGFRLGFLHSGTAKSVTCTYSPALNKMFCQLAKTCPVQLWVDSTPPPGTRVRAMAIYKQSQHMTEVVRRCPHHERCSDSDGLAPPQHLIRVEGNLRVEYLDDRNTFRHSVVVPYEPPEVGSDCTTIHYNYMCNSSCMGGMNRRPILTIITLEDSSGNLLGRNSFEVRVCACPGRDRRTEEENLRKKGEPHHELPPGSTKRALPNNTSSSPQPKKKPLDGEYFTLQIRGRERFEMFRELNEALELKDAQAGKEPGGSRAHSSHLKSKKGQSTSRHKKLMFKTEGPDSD
Sequence of Oxysterols receptor LXR-alpha (Homo sapiens) (Q13133 whole entry, looked up, the tested form may be a part): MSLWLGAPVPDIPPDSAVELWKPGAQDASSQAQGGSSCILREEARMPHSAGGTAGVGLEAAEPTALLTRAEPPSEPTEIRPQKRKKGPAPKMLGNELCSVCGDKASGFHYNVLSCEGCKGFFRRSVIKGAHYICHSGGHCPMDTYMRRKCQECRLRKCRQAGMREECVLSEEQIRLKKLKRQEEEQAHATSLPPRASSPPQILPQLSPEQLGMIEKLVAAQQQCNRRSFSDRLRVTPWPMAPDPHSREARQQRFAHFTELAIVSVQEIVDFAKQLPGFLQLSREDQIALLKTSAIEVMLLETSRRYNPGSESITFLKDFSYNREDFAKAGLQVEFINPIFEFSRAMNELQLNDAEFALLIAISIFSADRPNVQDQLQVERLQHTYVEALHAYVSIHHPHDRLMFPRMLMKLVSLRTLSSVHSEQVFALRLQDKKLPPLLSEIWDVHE

Take `CCCCCc1ccc(N)cc1`: the compound was called inactive in test [1], in test [2], in [3], in test [4], in [5] and in test [6]. Besides, the compound was called inactive in test [7], in test [8], in test [9], in test [10], in test [11] and in [12]. The outcome in test [13], in [14] and in [15] was inactive. Besides, the concentration at half-maximal activity (AC50) is 20.2 µM (active) in test [10]; 6.21 µM (active) and 6.72 µM (active) in test [12]; 14 µM (active) in [16].

For `Clc1ccccc1C(c1ccccc1)(c1ccccc1)n1ccnc1`, the call in test [17], in [3], in test [5], in test [6], in test [7] and in test [8] was inactive. Moreover, the call in test [9], in [10] and in test [12] was inactive. The AC50 is 5.21 µM (active) in test [18]; 11.1 µM (active) in test [11]; 31 µM (active) in test [13]; 14.8 µM (active) in test [14]; 33.1 µM (active) in test [15]; 31.3 µM (active) in [16].

Take `CN(C[C@@H](CC[N+]12CCC(C3CCCCC3)(CC1)CC2)c1ccc(Cl)c(Cl)c1)C(=O)c1cc(C(F)(F)F)cc(C(F)(F)F)c1`: the compound was called inactive in [3], in test [6], in [7], in test [8], in test [9] and in [10]. Also, the result in [18], in [11] and in test [12] was inactive. Further, the AC50 in [4] is 18.4 µM (active); in test [13], 23.5 µM (active); in [14], 14.3 µM (active); in [15] it was 31.9 µM (active); in [16], 30.4 µM (active).

For `CN1C(=O)CC[C@H]1c1cccnc1`, the compound was called inactive in test [1], in [2], in test [3], in [4], in test [5] and in test [6]. Moreover, the compound was called inactive in test [7], in [9], in test [10], in test [18], in [11] and in test [12]. Besides, the result in test [13], in test [14], in test [15] and in [16] was inactive.

For the compound `C[C@]12CC[C@@H]3c4ccc(O)cc4CC[C@H]3[C@@H]1CC[C@H]2O`, the outcome in [1], in test [2], in test [3], in test [4], in [5] and in test [6] was inactive. The call in [7], in test [9], in test [18], in test [11], in test [12] and in test [15] was inactive. Moreover, the concentration at half-maximal activity (AC50) in [11] was 27.2 µM (active); in test [12] it was 27.7 µM (active) and 10.4 µM (active) and 9.47 µM (active); in test [13] it was 18.1 µM (active); in test [14], 16.7 µM (active); in test [16], 25 µM (active).

Take `CCCCCCCCCCCO`: the call in test [17], in test [5], in [6], in test [7], in test [8] and in test [9] was inactive. The outcome in test [10], in test [18], in test [11] and in [12] was inactive. For the same compound, the AC50 in test [4] was 166 µM (active); in [13], 36.4 µM (active); in [14], 34.2 µM (active); in test [15], 36.3 µM (active); in test [16] it was 31.6 µM (active).

As to `O=C(O)c1ccccc1C(=O)OCc1ccccc1`, the outcome in test [17], in test [3], in test [5], in test [6], in test [7] and in test [8] was inactive. The result in [9], in test [10], in test [18], in test [11], in test [12] and in test [13] was inactive. For the same compound, the outcome in test [14], in test [15] and in test [16] was inactive.

For the origin of these results see PubChem BioAssay (EPA / NIEHS).
